Measurements from ChEMBL document CHEMBL4888484, “Replenishing the malaria drug discovery pipeline: Screening and hit evaluation of the MMV Hit Generation Library 1 (HGL1) against asexual blood stage Plasmodium falciparum ,using a nano luciferase reporter read-out” (2022).
Among all 4,800 compounds or so, about 410 (8.5%) showed an effect of 50% or more. What follows is part of a selection rich in strong results, with near analogues and random picks from the rest.

tested on: Plasmodium falciparum; experiment: Confirmatory screen in NF54 pLDH assay, in single point, at 2uM, 72h; type: functional, Erythrocyte; conditions: timepoint 72 hour

| Structure (SMILES) | % Inhibition [%] |
| --- | --- |
| Cc1cnc(CC[C@H]2CCCN2C(=O)CCCc2ccccc2)n1C | 10 |
| O=c1ccn2c(n1)O[C@H]1[C@H](OC3CCCCO3)[C@@H](COC3CCCCO3)O[C@H]12 (stereo partly specified) | -17 |
| O=C(NCc1ccco1)c1nc(-c2ccncc2)cs1 | 10 |
| COc1ccc(C(=O)N(C(=O)c2ccc(OC)cc2)c2c3c(nc4ccccc24)CCCC3)cc1 | 61 |
| Nc1n[nH]c2c(Cl)c3nnc(-c4ccccc4)n3c(Cl)c12 | 13 |
| Cc1nc(CN2C(=O)C(=O)c3cc(Br)ccc32)cs1 | 9 |
| O=C(NCC1CC12CCc1ccccc12)NC1CC2CCC1O2 (stereo unspecified) | 1 |
| CC1CCCC(C)C12NC(=O)N(CN1CCN(CCOc3ccccc3Cl)CC1)C2=O (stereo unspecified) | 5 |
| COC[C@H]1[C@H](NC(=O)c2ncc(F)cc2F)[C@H]2CCO[C@H]21 | -17 |
| O=C(CCn1nc2ccccn2c1=O)N1CC(CC(F)F)C1 | 6 |
| C[C@H](c1ccccc1)N1C(=O)[C@@H]2CN(C(=O)CC(C)(C)C)CCN2C1=O | -13 |
| Cc1cc(C)cc(-n2c(=O)c3sccc3n(CC(=O)NCc3ccccc3Cl)c2=O)c1 | -17 |
| CCCc1nnc(N(Cn2nnc3ccccc32)C(=O)CN2CCOCC2)s1 | 2 |
| CC1CCN(C[C@H](O)C(F)(F)F)CC1 | 5 |
| CN(C)CCCNCc1ccc(Cl)cc1Cl | -7 |
| O=C1CCCc2nc3[nH]n(-c4ccccc4)c(=O)c3cc21 | 13 |
| Cn1c(=O)c2sc(N3CCCC3)nc2n(CC(=O)NC2CCCC2)c1=O | 4 |
| C[C@@]12CO[C@@H](COc3ccccc3)O[C@@H]1CC[C@]1(C)C2CC[C@@H](O)[C@H]1CC(=O)N1CCC[C@H]1CO (stereo partly specified) | 6 |
| CNC(=O)[C@@H]1C[C@H](NCc2cc(OC)c(OC)c(OC)c2)CN1CC(c1ccccc1)c1ccccc1 | 50 |
| O=C(CN1CCOC2CCCCC21)N1CCOC2CCCCC21 (stereo unspecified) | -9 |
| COc1cccc(Cn2c(=O)c3sccc3n(CC(=O)Nc3ccc4c(c3)OCO4)c2=O)c1 | 16 |
| Oc1ccc2cc(CN3CCC[C@H](CN4CCCC4)C3)ccc2c1 | 97 |
| Cc1cc(-c2ccccc2)c(C#N)c(=O)n1C(=O)c1ccc(C#N)cc1 | 11 |
| C[C@H](C(=O)NCC1CCN(Cc2ccccc2F)CC1)C1CCOCC1 | 3 |
| O=C(NC1CCN(Cc2ccccc2)CC1)c1cn[nH]c1-c1ccccc1 | 6 |
| COc1ccccc1-n1c(=O)[nH]c2nc(N3CCN(c4ccccn4)CC3)ncc2c1=O | 3 |

| Structure (SMILES) | % Inhibition [%] |
| --- | --- |
| CC1(C)CC(=O)C2(Cc3ccccc3N3CCN(Cc4ccccc4)C[C@H]32)C(=O)C1 | 12 |
| CC1CCCN(c2nc(O)c3c(n2)NC(=O)CC3c2cccc(C(F)(F)F)c2)C1 (stereo unspecified) | 9 |
| CC1CC(NC(=O)NC2CS(=O)(=O)c3ccccc32)C(=O)N1c1ccccc1 (stereo unspecified) | -1 |
| COCCCn1c(NS(=O)(=O)c2ccccc2)c(S(=O)(=O)c2ccc(C)cc2)c2nc3ccccc3nc21 | 49 |
| Cc1ccc(NC(=O)c2c(Cl)cccc2Cl)c2c1CC(C)(C)O2 | -21 |
| Cn1ccc(C2=Nc3ccccc3NC(=O)C2)n1 | -4 |
| COc1ccccc1C(=O)N(Cc1cccs1)c1ccc(C)c(Cl)c1 | 1 |
| CC(C)(C)c1noc(OCc2cccc(C#N)c2)n1 | 14 |
| C[C@@H](C(=O)Nc1cccc2ccccc12)N1CCCCC1 | 7 |
| O=C(CCc1ccccc1)Nc1ccc(-n2nn[nH]c2=O)cc1 | 15 |
| O=C(Nc1cccc(C(F)(F)F)c1)C(Oc1ccccc1)Oc1ccccc1 | -19 |
| CN1CCN(Cc2cc3cc4c(cc3nc2-c2ccc(Cl)cc2)OCO4)CC1=O | 51 |
| O=S(=O)(c1cccnc1)N(CC1CCCCC1)c1cnccn1 | 10 |
| NC(=O)c1ccc(C(F)(F)F)n(C[C@H](O)c2cc(Cl)ccc2Cl)c1=O | 60 |
| Cc1cccc(C)c1OCC(C)NC(=O)N1CCCC(CS(C)(=O)=O)C1 (stereo unspecified) | -20 |
| CCc1ccc(NC(=O)Cc2c(C)nc3nc(-c4ccccc4C)nn3c2C)cc1 | 3 |
| COc1ccc(C(=O)C[n+]2nc(CNc3ccc(Br)cc3)n3c2CCCCC3)cc1 | 82 |
| Cc1cc(C(=O)Nc2cc(C)nn2C)nc(N(C)C)n1 | 8 |
| CCn1ccnc1C(=O)Nc1ccc(OC)nc1 | 7 |
| N#CCC(=O)NC1CCC(CC2CCC(NC(=O)CC#N)CC2)CC1 (stereo unspecified) | -2 |
| Cc1noc(C)c1NS(=O)(=O)c1ccc2c(c1)OCCCO2 | 0 |
| CC(=O)C1(C(C)=O)[C@H](c2ccc(F)cc2)C1(C#N)C#N | -24 |
| COc1nc(-c2cccc(C(=O)N3C[C@@H]4CC[C@H](C3)C(=O)N4)c2)ncc1F | 85 |
| COc1ccc(NC(=O)[C@@H](c2cc(OC)c(OC)c(OC)c2)N(Cc2ccccc2)C(=O)Cn2nnc3ccccc32)cc1 | -15 |
| CNCc1cc(OC)c(OC)cc1Cl | 11 |
| COc1cccc2c(=O)c3c([nH]c12)CCN(CC(=O)NCc1ccccc1Cl)C3 | 37 |

| Structure (SMILES) | % Inhibition [%] |
| --- | --- |
| COc1ccccc1C(=O)NC1=NN2C(=NC(c3ccc(Cl)cc3)=C[C@H]2c2ccc(Cl)cc2)N1 | 92 |
| O=C(NC1CCN(Cc2ccco2)CC1)c1ccco1 | -2 |
| Nc1nc(-c2ccccc2)c2cc3c(nn12)C[C@H](c1ccc(F)cc1)CC3=O | -6 |
| CC(C)(C)c1cc(N)c2ccccc2n1 | -6 |
| CCOc1ccc2ccccc2c1C(=O)Nc1cc(C)nn1-c1nc2c(c(=O)[nH]1)CCC2 | 91 |
| Nc1ccccc1-c1nc(Nc2ncccn2)n[nH]1 | 7 |
| COc1cccc(-c2cc3c(N4CCC(C(=O)NC[C@H]5CCCO5)CC4)nccn3n2)c1 | 5 |
| Cc1nc(N)nc(C)c1C(=O)Nc1ccc(Nc2ncccn2)cc1 | 36 |
| COc1cccc(CCc2ccccc2OC[C@H](CN(C)C)OC(=O)CCC(=O)O)c1 | -5 |
| CC1C(Cc2ccccc2)CCN1C(=O)c1cnc(C(F)(F)F)nc1 (stereo unspecified) | 14 |
| COc1cc(N)c(NC(C)=O)cc1Cl | 7 |
| CCn1c(=O)c(N2CCC(C(=O)N3CCN(c4ccccc4F)CC3)CC2)nc2cccnc21 | -9 |
| CC[C@H]1CN2C=NC(N3CCN(C(=O)Cc4ccccc4)CC3)=CC2=N1 | 25 |
| Cc1ccc(C)c(NC(=O)N2CC(n3cnnc3-c3ccccc3)C2)c1 | 0 |
| COc1cccc(CNC(=O)Cn2c(=O)n(C)c(=O)c3c2c(-c2ccccc2)cn3C)c1OC | -10 |
| CCC(CC)(NCC(=O)NC1CC1)c1ccc(Cl)cc1 | -1 |
| Cc1ccc(S(=O)(=O)N2CC[C@H](CC(=O)NCc3ccccc3)C2)c(C)c1 | -22 |
| CCc1nnc2cc(N3CCN(C(=O)c4ccc(OC)cc4)CC3)cnn12 | 11 |
| CC(C)(C)c1ccc(C(=O)N[C@H]2CCCC[C@@H]2NC(=O)c2ccc(C(C)(C)C)cc2)cc1 | 2 |
| c1ccc(-c2cn(-c3ccccc3)c3ncnc(N4CCCC4)c23)cc1 | 13 |
| CCOc1nc(C)nc2cc(-c3ccccc3)n(Cc3ccccc3)c12 | 13 |
| COc1ccccc1C(=O)N1CCC([C@H](NC(=O)c2ccc3c(c2)OCO3)C(=O)NC(C)C)CC1 | 10 |
| Cc1cc2nc(C)c(=O)n(Cc3ccc(C(=O)NCc4ccco4)cc3)c2cc1C | 8 |
| O=C(Nc1nccnc1C(=O)O)c1ccc(Cl)cc1 | 14 |
| Cc1ccc(S(=O)(=O)Nc2cc3nc4ccccc4nc3n2CCc2ccccc2)cc1 | 97 |
| CC(C)(C)CC(=O)Nc1ccc2c(c1)C(N1CCCCC1)=Nc1ccccc1O2 | -4 |

| Structure (SMILES) | % Inhibition [%] |
| --- | --- |
| Cc1cc(CN2C(=O)N[C@@]3(CCCCc4ccccc43)C2=O)no1 | 6 |
| CCOc1ccc(-c2cc3c(=O)n(CCC(=O)N4CCCC4)ccn3n2)cc1 | 7 |
| O=C(Nc1cccc(Cl)c1)Nc1cccc(-c2cnc3n2CCC3)c1 | 75 |
| O=C(Nc1ccsc1C(=O)NCc1cc(F)cc(F)c1)c1cnccn1 | 13 |
| COc1ccc(C(=O)CN2C=CCC=C2c2nc(-c3ccc(Cl)cc3)cs2)cc1 | 73 |
| O=C1C2CC2C(=O)N1Cc1ccccc1 (stereo unspecified) | 10 |
| Cc1cc(C)n(C(=O)Cn2nc(C(F)F)cc2C)n1 | 11 |
| COc1ccccc1Cn1cnc2c1c(=O)n(C1CCCCC1)c(=O)n2-c1ccccc1Cl | 90 |
| Cc1ccc(C)c(-n2cnc(=O)n2[C@H]2CCN(C3CC3)C2=O)c1 | 51 |
| C[C@H](NC(=O)c1cocn1)c1ccccc1NC(=O)c1cocn1 | -7 |
| CCOc1ccc(-c2cc(NC(=O)c3cc(-c4cccnc4)nc4ccccc34)on2)cc1OCC | 98 |
| CC(C)(C)C(=O)NCCNC(=O)c1ccccn1 | 13 |
| Cc1ccc(-c2nn3c([C@H]4CCCN(C)C4)nnc3s2)cc1C | -8 |
| Cc1c(C(=O)Nc2cccc(S(=O)(=O)NC3CC3)c2)cnn1C | 12 |
| CN(C(=O)c1n[nH]c2c1CCC2)[C@H]1CCCc2c1cnn2C | -4 |
| c1csc(CNC2CCCCCCC2)c1 | -2 |
| CCNc1nc(C)cc(Nc2ccc(NS(=O)(=O)c3c(C)noc3C)cc2)n1 | 100 |
| Clc1ccc2c(c1)CC[C@@H]2NCc1nnc2n1CCC2 | 3 |
| CN1CCC(=O)Nc2cc(C(=O)NCCS(=O)(=O)NCC3CCC3)ccc21 | 6 |
| COc1ccc([C@H](C(=O)Nc2ccc(N(C)C)cc2)N(Cc2ccccc2)C(=O)Cc2ccccc2)cc1OC | -14 |
| COc1ccc(-c2cnn3c(-c4ccccn4)ccnc23)cc1OC | 4 |
| O[C@H]1CNCC[C@@H]1Nc1cc(-c2ccccc2)nc2ccccc12 | 76 |
| CN1CCN([C@H]2CCN(c3ccnc4ccc(Cl)cc34)C[C@H]2CCCO)CC1 | 60 |
